Ten compounds from PubChem BioAssay AID652048 (National Center for Advancing Translational Sciences (NCATS), 2013) can be followed below.

Each structure is given as a SMILES string. Several values for one entry are separate records, joined by “and”; a condition that tells them apart may be missing. Equal values may be shown once. Screen size: about 410,000 compounds; about 2,400 (0.59%) were called active. Rule as the data show it: active = max activation above about 30%; inactive = the rest. The list comes from a sample in which actives are over-represented; it also holds similar structures and randomly drawn compounds.

Sequence of D(3) dopamine receptor (Homo sapiens) (P35462 whole entry, looked up): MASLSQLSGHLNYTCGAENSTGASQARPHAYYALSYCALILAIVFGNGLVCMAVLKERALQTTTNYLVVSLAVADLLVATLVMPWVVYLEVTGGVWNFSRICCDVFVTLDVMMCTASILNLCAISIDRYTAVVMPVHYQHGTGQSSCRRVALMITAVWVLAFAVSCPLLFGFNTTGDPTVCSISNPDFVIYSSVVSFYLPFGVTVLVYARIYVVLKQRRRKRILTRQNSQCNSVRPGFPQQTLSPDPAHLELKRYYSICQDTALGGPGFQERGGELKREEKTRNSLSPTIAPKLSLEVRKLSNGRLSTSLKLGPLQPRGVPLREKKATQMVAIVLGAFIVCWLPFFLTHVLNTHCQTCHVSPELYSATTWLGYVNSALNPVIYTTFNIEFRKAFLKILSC

The target in this assay is D(3) dopamine receptor (Homo sapiens) (UniProt P35462). Briefly: qHTS of D3 Dopamine Receptor Agonist: qHTS. Also: 0% is about no effect. The following applies: D3R DiscoveRx beta-arrestin cells, luminescence, 90 min; hits give high values. An excerpt:
D3 DARs represent a very important target for the treatment of several neuropsychiatric disorders. Indeed, one of the most promising therapeutic applications for the D3 DAR is in the area of addiction and related disorders. […] These findings have been observed with a number of addictive substances including cocaine, amphetamine, nicotine, and alcohol. […] Antagonism of the D3 DAR may also be therapeutic in the treatment of schizophrenia or psychosis. […] Since the D3 DAR is expressed in areas of the CNS associated with the control of mood and emotion, it has been hypothesized that selective antagonism of the D3 DAR may be effective in treating psychosis without inducing the motor side effects typically seen with D2 DAR antagonists.
This part of the project aims to discover novel agonist.
NIH Chemical Genomics Center [NCGC]
NIH Molecular Libraries Probe Centers Network [MLPCN]
Assay Submitter (PI): David Sibley, NINDS
Freshly passaged cells are plated in 1536 well white, solid bottom plates at a density of 1500 cells/well in 3microl of complete media. After an overnight incubation at 37 degrees C in 5% CO2, cells are loaded with 23nl of test compound from the compound library (as well as dopamine controls) using a 1536 pintool and incubated at 37 degrees C for 90 minutes. Two microliters of DiscoveRx reagent is then added to all cells, and they are incubated for an additional 30 - 60 minutes at room temperature. Following incubation, luminescence is measured on a ViewLux CCD-based luminometer reader using a 20 sec exposure time.
For `O=c1[nH]c(CN2CC=C(c3ccccc3)CC2)nc2scc(-c3cccs3)c12`, the max activation is 53.9% (active).

Regarding `O=S(=O)(O)C(F)(F)C(F)(F)C(F)(F)C(F)(F)F`, the max activation is -6.51% (inactive).

With `CCCCC1C(=O)NC(=O)N(C2CCCCC2)C1=O` (stereo not given), the max activation is -3.28% (inactive).

For the compound `O=P1(N(CCCl)CCCl)NC(OO)CCO1` (stereo not given), the max activation is 1.75% (inactive).

On to `COC1C(O)C(C)OC(OC2CCC3(C=O)C(CCC4C3CCC3(C)C(C5=CC(=O)OC5)CCC43O)C2)C1O` (stereo not given), for which the max activation is 1.37% (inactive).

Turning to `C[C@]12CC[C@H](O)C[C@H]1CC[C@@H]1C2CC[C@]2(C)[C@@H](C3=CC(=O)OC3)[C@@H](O)C[C@]12O` (stereo not given in full), the max activation was 51.5% (active).

In the case of `COC12CC[C@@]3(C[C@@H]1C(C)(O)C(C)(C)C)[C@H]1Cc4ccc(O)c5c4[C@@]3(CCN1CC1CC1)[C@H]2O5` (stereo not given in full), the max activation was 6.77% (inactive).

In the case of `C#C[C@]1(OC(=O)CCCCCC)CC[C@H]2[C@@H]3CCC4=CC(=O)CC[C@@H]4[C@H]3CC[C@@]21C`, the max activation is 26.4% (inactive).

For `COc1cc(C[C@H](C)N)c(OC)cc1Br`, the max activation is -14.5% (inactive).

As for `O=C1C[C@@H]2OCC=C3CN4CC[C@]56c7ccccc7N1[C@H]5[C@H]2[C@H]3C[C@H]46` (tested in a mixture with another compound), the max activation was 11.4% (inactive) and 8.18% (inactive).
